CYP2C19 inhib: blockers of cytochrome P450 2C19 activity – biochemical, luminescence, ADME assay, primary screen. inhibition, % at 5 µM. 96,000 compounds, 21% hits. P33261. CYP2C19 Supersomes, luciferin-H EGE luminescence, 30 min;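 active = CYP2C19 inhibition above a set limit at 5 µM in the primary screen, cut at about 50% in these data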
Cav32 inh: Cav3.2 calcium influx blockers – cell-based, Fluo-4 calcium fluorescence, FDSS, MLSMR library, primary screen; Voltage-dependent T-type calcium channel subunit alpha-1H (Homo sapiens), O95180; Cav3.2-expressing cells; hits give low values; B-score at 10 µM; 100,000 compounds, 4% hits; AID 449739, 2010;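 active = single-dose well whose peak fluorescence ratio is a statistical outlier from its plate by either plate-standardised score or position-corrected B-score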
CYP2C19 act: human CYP2C19 activators, primary screen, biochemical, luminescence | recombinant CYP2C19, luciferin-H EGE luminescence; hits give high values; 0 = fully inhibited enzyme, 1 = untreated enzyme | activation factor at 5 µM | 96,000 tested, under 10 active | AID 1025, 2008;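 active = activation factor of at least 2 at 5 µM in the primary screen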
CYP2C9 activ: human CYP2C9 activators, primary screen, biochemical, luminescence | recombinant CYP2C9, luciferin-H conversion; hits give high values; factor 1 = untreated enzyme, 0 = blocked | activation factor at 5 µM | 96,000 compounds, 1.4% hits | Cytochrome P450 2C9 (Homo sapiens), P11712 | AID 1024, 2008;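 active = activation factor of 2 or more for CYP2C9 at a 5 µM dose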
Target sequence (P11712 whole entry, looked up): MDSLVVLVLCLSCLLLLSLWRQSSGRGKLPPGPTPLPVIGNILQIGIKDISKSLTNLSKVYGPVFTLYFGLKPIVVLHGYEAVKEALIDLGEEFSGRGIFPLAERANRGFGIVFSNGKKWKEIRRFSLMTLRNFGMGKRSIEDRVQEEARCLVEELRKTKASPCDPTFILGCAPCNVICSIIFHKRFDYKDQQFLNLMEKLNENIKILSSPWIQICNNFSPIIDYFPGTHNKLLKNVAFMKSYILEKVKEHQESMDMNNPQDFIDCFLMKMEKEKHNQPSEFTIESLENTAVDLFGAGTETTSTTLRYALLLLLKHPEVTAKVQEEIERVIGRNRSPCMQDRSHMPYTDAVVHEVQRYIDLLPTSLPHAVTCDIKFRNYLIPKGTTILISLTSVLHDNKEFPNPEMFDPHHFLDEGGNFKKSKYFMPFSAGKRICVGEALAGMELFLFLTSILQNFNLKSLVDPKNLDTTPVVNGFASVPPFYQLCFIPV
CYP2C9 inh: blockers of cytochrome P450 2C9 activity – biochemical, luminescence, ADME assay, primary screen; P11712; CYP2C9 Supersomes, luciferin-H conversion; inhibition, % at 5 µM; 96,000 compounds, 20% hits;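 active = blocking of liver enzyme CYP2C9 beyond about 50% at 5 µM, limit read from the data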
Each line names hits and unclear results; the compound was inactive in the other large screens. This is a sample that favours compounds with a hit; in the whole collection about 27% have one here.

CCOc1cc2nc(-c3ccc(OC)c(OC)c3)nc(N3CCOCC3)c2cc1OC	Cav32 inh -6
O=C(NCCCN1CCCC1=O)c1ccccc1NS(=O)(=O)c1ccc(Br)cc1	CYP2C9 inh 80
CCCCSc1nc(SCC(=O)NCc2ccco2)c2c3c(sc2n1)COC(C)(CC)C3 (stereo unspecified)	Cav32 inh -5.5, CYP2C9 inh 51
CC(C)Cn1c(CNC(=O)c2ccccc2)nc2ccccc21	CYP2C19 inhib 72
O=C1CC(c2ccccc2)Oc2cc(O)cc(O)c21 (stereo unspecified)	none (no result: CYP2C19 inhib, CYP2C19 act, CYP2C9 activ, CYP2C9 inh)
O=C(CSCc1cccc(CSCC(=O)Nc2ccc3ccccc3c2)n1)Nc1ccc2ccccc2c1	CYP2C19 inhib 80.6, CYP2C9 inh 98.6 (no result: Cav32 inh)
COc1ccccc1-c1nc(C#N)c(NCc2ccc(F)cc2)o1	CYP2C19 inhib 76, CYP2C9 inh 60
CCOC(=O)c1nnc2cc(-c3ccc(Br)cc3)nn2c1C	none
Cc1ccc(CC2CC(=O)N(Cc3ccco3)C2=O)cc1 (stereo unspecified)	CYP2C19 inhib 88, CYP2C9 inh 55
CCOC(=O)C(=O)Nc1ccccc1C(=O)NC(C)C	none
O=C(N(Cc1ccccc1)c1ccccn1)C12CC3CC(CC(C3)C1)C2	Cav32 inh -3.57
c1ccc2c(c1)oc1c(N3CCN(Cc4ccc5c(c4)OCO5)CC3)ncnc12	CYP2C19 inhib 81.5, CYP2C9 inh 86.0
CCOc1ccc(-c2nnc(SCc3nc4ccccc4[nH]3)n2N)cc1	none
CCC(=O)Nc1ccc(-c2nnc(SCc3ccc(C(=O)Nc4nccs4)cc3)n2CC)cc1	none
Cc1onc(-c2ccccc2Cl)c1C(=O)NCc1ccccc1	CYP2C19 inhib 88, CYP2C9 inh 58
Cc1ccc2nc(NC3=NCN(C4CCCCC4)CN3)nc(C)c2c1	none (no result: Cav32 inh)
Cc1ccc2c(c1)N1C(=O)c3ccccc3C1C1=C(CC(C)(C)CC1=O)N2 (stereo unspecified)	none (no result: CYP2C19 inhib, CYP2C19 act, CYP2C9 activ, CYP2C9 inh)
O=C(O)CC1(Cc2nc(-c3cccs3)no2)CCCC1	none
COc1cccc(NC(=O)CN2CCC(C)CC2)c1	CYP2C19 inhib 90, CYP2C9 inh 54
COc1ccc(S(=O)(=O)n2nc(OC(=O)c3c(-c4ccccc4Cl)noc3C)cc2N)cc1	Cav32 inh -5.4, CYP2C9 inh 94
COC(=O)CCC(=O)OC1(C)C(=O)C=C2C=C(C3CC3)N(Cc3ccccc3)C=C2C1=O (stereo unspecified)	none (no result: CYP2C19 inhib, CYP2C19 act, CYP2C9 activ, CYP2C9 inh)
Cc1nnc(SCC(=O)Nc2ccccc2NC(=O)CSc2nnc(C)s2)s1	none
CCOc1ccc(-n2c(SCC(=O)NC(C)CC)nc3n[nH]c(C)c3c2=N)cc1 (stereo unspecified)	none (no result: Cav32 inh)
Cc1nnc(C)c2c(C)n(C(c3ccccc3)c3ccccc3)c(C)c12	CYP2C9 inh 56.0
COc1ccc(-c2ncccc2O)cc1	none
CCOc1ccc(-n2c(=O)c3c4c(sc3n(CC(=O)NCc3ccco3)c2=O)CCC4)cc1	none (no result: Cav32 inh)
COc1ccc(N2CC(C)Cn3c2nc2c3c(=O)n(Cc3ccc(F)cc3)c(=O)n2C)c(OC)c1 (stereo unspecified)	Cav32 inh -4.7
COC(=O)c1ccccc1NS(=O)(=O)c1ccc(F)cc1	none (no result: CYP2C19 inhib, CYP2C19 act, CYP2C9 activ, CYP2C9 inh)
O=C(CSc1nnc2scc(-c3ccccc3)n12)Nc1nsc(-c2ccc(Cl)cc2)n1	none (no result: CYP2C19 inhib, CYP2C19 act, CYP2C9 activ, CYP2C9 inh)
CN1CCN(C(=O)N2CCNC2=O)CC1	none
C/C(=N\NC(=O)CSCc1ccc(Cl)cc1)c1ccc2c(c1)OCCO2	CYP2C19 inhib 84.1, CYP2C9 inh 64.4
COc1ccc(S(=O)(=O)N2CCN(Cc3ccc4c(c3)OCO4)CC2)c2ccccc12	CYP2C19 inhib 89.4, CYP2C9 inh 73.7
O=C(Nc1ccc2c(c1)OCCO2)C1CCN(c2cnccn2)CC1	none
CC1=C(C#N)C(c2ccc3ncccc3c2)C(C#N)=C(C)N1	CYP2C19 inhib 83, CYP2C9 inh 69
CCOc1ccc(NC(=O)CSc2nnc(-c3ccccc3)n2N)cc1	none
CC(C)[C@@H](CO)NC(=O)c1ccc2c3n(nc2c1)-c1ccc(Cl)cc1CO3	none (no result: CYP2C19 inhib, CYP2C19 act, CYP2C9 activ, CYP2C9 inh)
Cc1cc2oc(C(=O)NCc3ccc4c(c3)OCO4)c(C)c2cc1C	CYP2C9 inh 55
O=C(c1cccc(F)c1)N1CCN(C(=O)c2cc3ncc(Br)cn3n2)CC1	none
CC1CCN(C(=O)C2CCC(CNS(=O)(=O)c3cccc4cccnc34)CC2)CC1 (stereo unspecified)	CYP2C9 activ 2.9 (no result: Cav32 inh)
COc1ccccc1N1CCN(C(=O)CSc2ccccc2)CC1	none
O=C1CC2(CCCCCC2)Oc2ccc(Cl)cc21	none (no result: CYP2C19 inhib, CYP2C19 act, CYP2C9 activ, CYP2C9 inh)
C=CCNC(=O)C1CC(=O)N(c2ccc(Br)cc2)C1 (stereo unspecified)	none
CCC(C)NS(=O)(=O)c1ccc(OCC(=O)NCc2ccco2)cc1 (stereo unspecified)	none
COc1ccc(CCC(=O)Nc2cc(Cl)ccc2OC)cc1	CYP2C19 inhib 100
Cc1ccc(C2C(C#N)=C(N)SC(N)=C2C#N)c(C)c1	CYP2C19 inhib 54.2
Cc1nc2ccccc2c2oc(C(=O)NCC3COc4ccccc4O3)cc12 (stereo unspecified)	Cav32 inh -5.33
Cc1cccc(-n2c(CCCN3C(=O)c4ccccc4C3=O)nc3ccccc3c2=O)n1	CYP2C19 inhib 51.8 (no result: Cav32 inh)
CSc1ccc(-c2nnn(Cc3ccc(C)cc3)n2)cc1	CYP2C19 inhib 61.5
Cc1ccccc1C(=O)NC1CCN(CC(=O)Nc2nccs2)CC1	none
CCCn1c(O)c2ccc(C(=O)N=NC(=O)c3cccnc3)cc2c1O	none
CCN(CC)c1nc(N2CCOCC2)c(C#N)c2c1CN(C)CC2	CYP2C9 inh 55.6
Cc1ccc(S(=O)(=O)N2CCCC2c2nc3ccccc3s2)cc1 (stereo unspecified)	none
CSc1ncc(CNc2cc([N+](=O)[O-])ccc2C)c(N)n1	none (no result: CYP2C19 inhib, CYP2C19 act, CYP2C9 activ, CYP2C9 inh)
Cc1ccc(OC(C)C(=O)N2CCCc3ccccc32)cc1 (stereo unspecified)	CYP2C19 inhib 54
Oc1ccc(C[C@@H]2CNC(=S)N2CCCCC2CCCCC2)cc1	none (no result: CYP2C19 inhib, CYP2C19 act, CYP2C9 activ, CYP2C9 inh)
COc1ccc(C(=O)NCc2n[nH]c(=S)n2-c2ccccc2)cc1OC	none
CCCCN(C)CCNC(=O)c1ccc2c(c1)NC(=O)C(N1CCCCC1)S2 (stereo unspecified)	none
Clc1ccccc1-c1nnc2sc(-c3ccco3)nn12	CYP2C19 inhib 69.3
Cc1ccc2c(c1)[nH]c1c(N3CCN(Cc4ccc5c(c4)OCO5)CC3)ncnc12	CYP2C19 inhib 81.8, CYP2C9 inh 92.9 (no result: Cav32 inh)
COc1ccccc1NS(=O)(=O)c1ccc(C)c(C(=O)NCC2CCCO2)c1 (stereo unspecified)	none
COC(=O)c1sc(NC(=O)CC(C)C)c(C(=O)OC)c1C	CYP2C19 inhib 58.7
COc1ccc(C2SCC(=O)N2CC23CC4CC(CC(C4)C2)C3)cc1 (stereo unspecified)	none
O=C(NCCS(=O)CCNC(=O)C(F)(F)F)C(F)(F)F	none
COc1ccccc1CC(=O)N(CCC#N)CCC#N	none (no result: CYP2C19 inhib, CYP2C19 act, CYP2C9 activ, CYP2C9 inh)

Compound activity deposited in PubChem BioAssay by several laboratories.
